The text below walks through data of PubChem BioAssay.

Assay [1] can be described thus: viability loss in pontine glioma line – cell-based, SU-DIPG-XIII, MIPE5.0, CellTiter-Glo, qHTS, dose response (AID 1347064; cut-off not given, nearly all actives have AC50 up to about 23 µM;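 as to AC50: cells exposed to compound for 48 hours before the viability read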). To be noted: CellTiter-Glo ATP luminescence.
A short description of assay [2]: viability loss in pontine glioma line – cell-based, SU-DIPG-XXV, MIPE5.0, CellTiter-Glo, qHTS, dose response (AID 1347065; cut-off not given, nearly all actives have AC50 up to about 26 µM;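 also: cells exposed to compound for 48 hours before ATP readout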). To be noted: CellTiter-Glo ATP luminescence.
Assay [3] can be described thus: growth inhibition, single agents and combos, LFS_MB_1R, cell-based, cisplatin or BGB combos, synergistic combos for chromothripsis tumors (AID 1671452).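 Also: cells exposed for 96 hours before readout.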 To be noted: LFS_MB_1R medulloblastoma cells, stronger effect = higher value.
Assay [4] in a line: growth inhibition, single agents and combos, CRL2098, cell-based, BGB or cisplatin IC20 combos, synergistic combos for chromothripsis tumors (AID 1671454).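 Also: cells exposed for 96 h before readout; 0% = vehicle DMSO and 100% = killing by high DMSO.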 To be noted: CRL2098 osteosarcoma cells, drug combinations, stronger effect = higher value.
A short description of assay [5]: growth inhibition, single agents and combos, HD-MB03, cell-based, BGB or cisplatin IC20 combos, synergistic combos for chromothripsis tumors (AID 1671455; in the data active = inhibition above about 83%;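 also: 0% = vehicle DMSO and 100% = high DMSO as cytotoxic control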). To be noted: HD-MB03 medulloblastoma cells, stronger effect = higher value.
The nature of assay [6]: growth inhibition, single agents and combos, UWB1.289, cell-based, BGB or cisplatin combos, synergistic combos for chromothripsis tumors (AID 1671456).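 Also: cells exposed to compound for four days; 0% = vehicle DMSO and 100% = killing by high DMSO.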 To be noted: UWB1.289 ovarian carcinoma cells, stronger effect = higher value.
A short description of assay [7]: growth inhibition, single agents and combos, LFS_MB_2R, cell-based, cisplatin combos, synergistic combos for chromothripsis tumors (AID 1671457).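 Also: cells exposed to compound for four days before readout.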 The settings on record: LFS_MB_2R medulloblastoma cells, stronger effect = higher value.
Assay [8] can be described thus: UWB1.289_BRCA1 ovarian cancer growth, cell-based, BGB or cisplatin combinations (AID 1671459). To be noted: UWB1.289 BRCA1 ovarian carcinoma, drug combinations, stronger effect = higher value.
A short description of assay [9]: drug combination toxicity in non-malignant astrocytes – cell-based, BGB or cisplatin IC20 combos, cytotoxicity control for chromothriptic childhood tumor combination screen (AID 1671460).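 Also: cells exposed to compounds for 96 hours before viability readout; 0% = vehicle and 100% = killing control.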 The settings on record: Human astrocytes, viability inhibition, drug combinations, at 0.5 µM, stronger effect = higher value.
Assay [10] concerns Neuropilin-2 / VEGF-C interaction (human). Description: small molecules blocking Neuropilin-2/VEGF-C interaction – biochemical, microplate binding format, z-score (AID 743281; call rule not given here). To be noted: microplate NRP2/VEGF-C binding assay; stronger effect = lower value.
The test system of assay [11] is Aerobactin synthetase IucA (Klebsiella pneumoniae). Description: inhibition of K. pneumoniae IucA enzyme – biochemical, Tocris library, absorbance (AID 1345561; call rule not given here;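 also: 100% = enzyme without compound and 0% = no enzyme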). To be noted: purified IucA enzyme assay, absorbance (OD) read-out; stronger effect = lower value;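 tested at 8 µM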.
The nature of assay [12]: chitosan synthesis blockers in C. neoformans – flow cytometry, Cibacron Brilliant Red staining (AID 1347148; call rule not given here;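 also: compound exposure lasted three days at 37 degrees C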). To be noted: Cryptococcus neoformans chitosan, stronger effect = lower value; at 99.1 µM unless noted. On the technique in general: In flow cytometry, cells or beads pass a laser one at a time.
For assay [13], the target named is ATP-dependent translocase ABCB1 (Homo sapiens) (UniProt P08183). Description: P-glycoprotein substrate transport blockade – cell-based (AID 377; in the data active = fluorescence slope change above about 50%). The settings on record: MDR1-expressing cells, fluorescent substrate accumulation slope; stronger effect = higher value; concentration not given here.
Chain of ATP-dependent translocase ABCB1 (Homo sapiens) (P08183 whole entry, looked up): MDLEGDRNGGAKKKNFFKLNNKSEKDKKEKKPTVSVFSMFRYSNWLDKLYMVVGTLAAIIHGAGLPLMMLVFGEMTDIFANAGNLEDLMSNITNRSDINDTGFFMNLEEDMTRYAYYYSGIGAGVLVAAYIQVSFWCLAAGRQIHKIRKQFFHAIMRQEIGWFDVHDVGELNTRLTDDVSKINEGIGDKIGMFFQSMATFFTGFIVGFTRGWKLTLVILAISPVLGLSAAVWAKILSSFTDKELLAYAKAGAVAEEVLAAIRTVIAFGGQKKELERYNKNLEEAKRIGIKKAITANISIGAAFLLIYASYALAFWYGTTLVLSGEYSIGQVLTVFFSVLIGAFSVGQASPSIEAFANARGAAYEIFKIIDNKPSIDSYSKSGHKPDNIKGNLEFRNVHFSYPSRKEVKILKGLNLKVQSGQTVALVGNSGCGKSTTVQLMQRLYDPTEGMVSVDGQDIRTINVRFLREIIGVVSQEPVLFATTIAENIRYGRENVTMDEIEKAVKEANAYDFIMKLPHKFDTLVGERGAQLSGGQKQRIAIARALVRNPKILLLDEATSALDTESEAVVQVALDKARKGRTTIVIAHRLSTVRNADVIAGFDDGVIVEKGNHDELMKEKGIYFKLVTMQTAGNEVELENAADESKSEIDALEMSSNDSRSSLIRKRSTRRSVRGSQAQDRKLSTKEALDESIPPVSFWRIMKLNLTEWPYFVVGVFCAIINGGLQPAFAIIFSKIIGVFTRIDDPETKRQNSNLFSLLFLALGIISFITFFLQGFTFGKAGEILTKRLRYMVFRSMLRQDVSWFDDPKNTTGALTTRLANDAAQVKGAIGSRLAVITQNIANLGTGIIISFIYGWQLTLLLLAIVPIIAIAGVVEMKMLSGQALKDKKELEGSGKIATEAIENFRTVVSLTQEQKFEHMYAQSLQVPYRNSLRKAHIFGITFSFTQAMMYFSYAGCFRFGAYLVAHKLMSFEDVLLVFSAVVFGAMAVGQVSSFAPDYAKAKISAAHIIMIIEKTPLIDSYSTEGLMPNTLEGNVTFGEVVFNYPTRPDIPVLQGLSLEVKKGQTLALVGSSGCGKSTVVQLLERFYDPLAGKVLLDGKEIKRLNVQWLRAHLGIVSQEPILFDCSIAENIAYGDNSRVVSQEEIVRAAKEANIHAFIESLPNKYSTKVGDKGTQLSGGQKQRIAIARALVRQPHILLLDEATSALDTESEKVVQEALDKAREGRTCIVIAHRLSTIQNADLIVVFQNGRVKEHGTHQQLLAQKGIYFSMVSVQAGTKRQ
The nature of assay [14]: compounds altering HSF1 focus formation in cells – imaging, Selleck Cancer Library (AID 1347162; in the data active = plate-normalised HSF1 focus index below about 0.46). The settings on record: human cells, HSF1 nuclear foci imaging, at 10 µM; SSMD: measured here: HSF1 foci SSMD mean; cell count: measured here: cell number; plate-normalised HSF1 focus index: stronger effect = lower value.
The mark [15] stands for this setting: measured here: combination with BGB IC40, at 0.05 µM.
Setting [16] is: measured here: combination with cisplatin, at 0.5 µM.
The mark [17] stands for this setting: measured here: combination with cisplatin, at 5 µM.
Where [18] appears, read: measured here: combination with BGB at IC20, at 0.5 µM.
The mark [19] stands for this setting: measured here: combination with cisplatin at IC20, at 0.5 µM.
Setting [20] is: measured here: combo with BGB at IC20, at 0.5 µM.
Where [21] appears, read: measured here: combo with cisplatin at IC20, at 0.5 µM.
The mark [22] stands for this setting: measured here: inhibition with BGB combination, at 0.05 µM.
[23] abbreviates: measured here: inhibition with cisplatin combination, at 0.05 µM.
Setting [24] is: BGB combination, concentration series, at 5 µM.
Setting [25] is: cisplatin combination, concentration series, at 5 µM.
Where [26] appears, read: measured here: combo with BGB IC20.
Setting [27] is: measured here: combo with cisplatin IC20.

Each structure is given as a SMILES string. Values joined by “and” are separate entries in the source; they are usually repeats but may differ in a detail not shown here. Equal entries are not always repeated. Inconclusive results are not listed. Active and inactive are the calls of the source. Rule as the data show it, unless noted: active = inhibition above about 80%; inactive = the rest.

For `CC1COc2c(N3CCN(C)CC3)c(F)cc3c(=O)c(C(=O)O)cn1c23` (stereo not drawn), the call in assay [1] and in assay [2] was inactive. Also, the inhibition (in general, the drop in the measured response relative to a control, in per cent) in assay [3] (at 0.5 µM) was -39.4% (inactive) and -8.3% (inactive) and 2.79% (inactive); in assay [3] (setting [15]), -24.5% and -34% and -2.54%; in assay [3] (setting [16]), -78.8% and -30% and 23.8%; in [3] (setting [17]) it was -87.1% and 21.5% and -3.71%; in assay [4] (at 0.5 µM) it was -97.4% (inactive) and -9.66% (inactive) and -3.54% (inactive); in [4] (setting [18]) it was -84.4% and -20.4% and 15.5%. The inhibition in [4] (setting [19]) is -95.4% and 17.6% and 11.9%; in [5] (at 0.5 µM), -17.7% (inactive) and 0.8% (inactive) and 1.26% (inactive); in assay [5] (setting [20]), -22% and -1.41% and -0.426%; in assay [5] (setting [21]), -27.3% and 2.8% and -2.37%; in assay [6] (at 0.5 µM), -7.78% (inactive) and 3.9% (inactive) and 3.09% (inactive); in assay [6] (setting [22]), -28.7% and 4.48% and 2.71%. Besides, the inhibition in assay [6] (setting [23]) is -3.9% and 3.6% and -0.825%; in assay [7] (at 0.5 µM) it was -19.3% (inactive) and 6.15% (inactive) and -0.77% (inactive); in assay [7] (setting [16]), -23.3% and -0.024% and 7.26%; in assay [7] (setting [17]) it was -88.9% and 5.83% and 8.15%; in assay [8] (setting [24]), -49.7% and -1.75% and -2.9%; in [8] (at 0.5 µM) it was -9.08% (inactive) and -0.86% (inactive) and 1.25% (inactive). Besides, the inhibition in [8] (setting [25]) was -6.84% and 7.33% and -3.71%; in [9] it was -0.29% (inactive) and 4.48% (inactive) and 7.23% (inactive); in [9] (setting [26]) it was 12.7% and 6.41% and 15%; in [9] (setting [27]), -18.7% and -2.95% and 15.1%.
With `COc1c(N2CCNC(C)C2)c(F)cc2c(=O)c(C(=O)O)cn(C3CC3)c12` (stereo not drawn), in [2], the outcome was inactive. In addition, the inhibition in assay [3] (at 0.5 µM) is -13.4% (inactive) and -12.7% (inactive); in assay [3] (setting [15]) it was -24.8% and -10.4%; in assay [3] (setting [16]), -39.4% and -1.15%; in assay [3] (setting [17]), -37.1% and -28.2%; in [4] (at 0.5 µM), -43.6% (inactive) and -34.5% (inactive); in [4] (setting [18]), -42.5% and -87.3%. The inhibition was -71.8% and 0.194% in assay [4] (setting [19]); -13.9% (inactive) and 3.18% (inactive) in assay [5] (at 0.5 µM); -14.1% and 5.19% in [5] (setting [20]); -19.6% and 0.97% in assay [5] (setting [21]); -2.27% (inactive) and 6.63% (inactive) in assay [6] (at 0.5 µM); -7.46% and -0.326% in assay [6] (setting [22]). For the same compound, the inhibition in [6] (setting [23]) was -30.7% and -0.886%; in [7] (at 0.5 µM), -11.1% (inactive) and 6.57% (inactive); in assay [7] (setting [16]) it was -12.5% and 9.12%; in assay [7] (setting [17]) it was -5.47% and -26.4%; in assay [8] (setting [24]), -10.3% and 3.45%; in assay [8] (at 0.5 µM), -4.22% (inactive) and 5.59% (inactive). The inhibition was -1.48% and 7.21% in [8] (setting [25]); -3.01% (inactive) and 1.57% (inactive) in assay [9]; -5.37% and 4.53% in [9] (setting [26]); -9.08% and 0.874% in assay [9] (setting [27]).
For `COCCOC(=O)C1=C(C)NC(C)=C(C(=O)OC(C)C)C1c1cccc([N+](=O)[O-])c1` (stereo not drawn), in [10], the z-score was -0.18 (inactive). The remaining activity – broadly, the signal under treatment as a percentage of the control signal – in [11] is 102% (inactive). Also, the fold fluorescence in assay [12] is 6.04 [at 119.5 µM] (inactive).
Regarding `CC(COc1ccccc1)N(CCCl)Cc1ccccc1` (stereo not drawn), the call in [1] and in assay [2] was inactive.
`CCn1cc(C(=O)O)c(=O)c2cc(F)c(N3CCN(C)CC3)cc21`: in assay [10], the z-score is -1.05 (inactive). In addition, the inhibition was -35.2% (inactive) and -9.17% (inactive) in [3] (at 0.5 µM); -12.2% and -6.93% in assay [3] (setting [15]); -66.1% and -0.499% in assay [3] (setting [16]); -52.8% and 11.3% in [3] (setting [17]); -41.2% (inactive) and 7.78% (inactive) in assay [4] (at 0.5 µM); -48.5% and 10.5% in assay [4] (setting [18]). In addition, the inhibition in assay [4] (setting [19]) is -57.7% and 40.3%; in [5] (at 0.5 µM), -16.4% (inactive) and 1.14% (inactive); in assay [5] (setting [20]), -17.4% and 6.49%; in assay [5] (setting [21]), -24.9% and -8.23%; in assay [6] (at 0.5 µM), -8.81% (inactive) and 8.67% (inactive); in assay [6] (setting [22]) it was -24.8% and -1.17%. The inhibition in [6] (setting [23]) was -21.6% and 2.48%; in assay [7] (at 0.5 µM) it was -5.46% (inactive) and 1.79% (inactive); in assay [7] (setting [16]) it was 3.08% and 3.79%; in [7] (setting [17]), -14.9% and -26.1%; in assay [8] (setting [24]) it was -6.71% and 0.813%; in [8] (at 0.5 µM) it was -17.9% (inactive) and 5.05% (inactive). In addition, the inhibition is -12.6% and 1.69% in assay [8] (setting [25]); -3.63% (inactive) and -0.44% (inactive) in assay [9]; 1.4% and 4.59% in assay [9] (setting [26]); -18.3% and 1.72% in [9] (setting [27]).
Regarding `COc1ccccc1OCC(O)COC(N)=O` (stereo not drawn), the fluorescence slope change in [13] was 15.6% (inactive).
Consider `Cc1onc(-c2c(Cl)cccc2Cl)c1C(=O)N[C@@H]1C(=O)N2[C@@H]1SC(C)(C)[C@@H]2C(=O)O`, for which, in assay [13], the fluorescence slope change was 74.3% (active).
For the compound `O=c1[nH]cc(F)c(=O)[nH]1`, the call in [1] and in [2] was inactive. The compound also registered an SSMD in assay [14] of 2.14. Also, the cell count in assay [14] stood at 7020. The plate-normalised HSF1 focus index in [14] is 1.12 (inactive). Besides, the inhibition in assay [3] (at 0.5 µM) is -23.7% (inactive); in assay [3] (setting [15]), -2.27%; in assay [3] (setting [16]), 11.9%; in [3] (setting [17]), -15.5%; in assay [4] (at 0.5 µM), -19.9% (inactive); in [4] (setting [18]) it was -48.5%. In addition, the inhibition in [4] (setting [19]) is 13.5%; in assay [5] (at 0.5 µM), -10.4% (inactive); in assay [5] (setting [20]), -12.3%; in assay [5] (setting [21]), -6.42%; in [6] (at 0.5 µM) it was 0.81% (inactive); in assay [6] (setting [22]), -23.6%. Moreover, the inhibition is -10.5% in assay [6] (setting [23]); -13.7% (inactive) in assay [7] (at 0.5 µM); -7.48% in assay [7] (setting [16]); -1.94% in [7] (setting [17]); 2.42% in assay [8] (setting [24]); -7.71% (inactive) in assay [8] (at 0.5 µM). In addition, the inhibition in assay [8] (setting [25]) is 17%; in assay [9], -3.88% (inactive); in [9] (setting [26]) it was 2.98%; in assay [9] (setting [27]), -4.03%.
For `CN(C)CCc1c[nH]c2ccc(C[C@H]3COC(=O)N3)cc12`, the z-score in assay [10] was -0.511 (inactive).
Take `COC(=O)Nc1nc2ccc(C(=O)c3ccccc3)cc2[nH]1`: the fluorescence slope change in assay [13] is 92.4% (active). The AC50 (as a rule, the concentration giving half of the maximal activity seen) is 417 nM (active) in [1] and 332 nM (active) in assay [2].
